The panel holds about 83,000 compounds, 20% with a hit somewhere; the sample as a whole holds those more often.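 Activity criterion: percent growth below 10, measured after cells in 96-well plates were exposed to a single compound concentration for 48 hours.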 Unmarked numbers belong to inactive results. Activity calls are given as the source filed them.

This is an account of results in PubChem BioAssay (NCI).

What all share (assay): NCI-60 one-dose screen, 48 h (100 = growth as untreated, 0 = no growth, -100 = all killed)
The subject of one experiment is SR leukemia. As to conditions: 10 µM unless noted.
The test system of the next experiment is RPMI-8226 leukemia. As to conditions: 10 µM unless noted.
The subject of the next experiment is OVCAR-8 ovarian. As to conditions: 10 µM unless noted.
The test system of a further experiment is OVCAR-5 ovarian. As to conditions: 10 µM unless noted.
A further experiment concerns OVCAR-4 ovarian. As to conditions: 10 µM unless noted.
Another experiment relates to SK-OV-3 ovarian. As to conditions: 10 µM unless noted.
The next experiment deals with IGROV1 ovarian. As to conditions: 10 µM unless noted.
The test system of a further experiment is OVCAR-3 ovarian. As to conditions: 10 µM unless noted.
The subject of the next experiment is NCI/ADR-RES ovarian. As to conditions: 10 µM unless noted.
In a further experiment the test system is T-47D breast. As to conditions: 10 µM unless noted.
The next experiment deals with BT-549 breast. As to conditions: 10 µM unless noted.
The subject of the next experiment is MDA-MB-435 melanoma. As to conditions: 10 µM unless noted.
The next experiment deals with SW-620 colon. As to conditions: 10 µM unless noted.
In the next experiment the test system is MCF7 breast. As to conditions: 10 µM unless noted.
Another experiment has as its system HCT-116 colon. As to conditions: 10 µM unless noted.
The subject of the next experiment is KM12 colon. As to conditions: 10 µM unless noted.
For a further experiment, the system named is HCC-2998 colon. As to conditions: 10 µM.

For `CNC(=O)CN1CCC(Oc2cc3c(Nc4cccc(Cl)c4F)ncnc3cc2OC)CC1`, the growth in the experiment on SR leukemia is 63.8%; with RPMI-8226 leukemia it was 70.9%; in the experiment on OVCAR-8 ovarian it was 45.6%; in the experiment on OVCAR-5 ovarian, 25.3%; in the experiment with OVCAR-4 ovarian, 70.5%; in the experiment on SK-OV-3 ovarian, -22.4% (active). The growth in the experiment with IGROV1 ovarian was -25.2% (active); with OVCAR-3 ovarian it was 46.3%; with NCI/ADR-RES ovarian, 56.6%; with T-47D breast, -11.2% (active); in the experiment on BT-549 breast, 93.5%; with MDA-MB-435 melanoma, 98.2%. Also, the growth in the experiment with SW-620 colon is 71.5%; with MCF7 breast, 51.1%; in the experiment with HCT-116 colon, 54.7%; in the experiment on KM12 colon, 81.4%.
With `COc1ccc2c(OCc3nnc4ccc(-c5ccccc5)nn34)ccnc2c1`, the growth in the experiment on SR leukemia is 80.9% [2.5 µM]; in the experiment with RPMI-8226 leukemia, 104% [2.5 µM]; in the experiment on OVCAR-8 ovarian it was 102% [2.5 µM]; with OVCAR-5 ovarian, 87.3% [2.5 µM]; in the experiment with OVCAR-4 ovarian, 100% [2.5 µM]; with SK-OV-3 ovarian, 73.3% [2.5 µM]. Moreover, the growth in the experiment with IGROV1 ovarian is 106% [2.5 µM]; in the experiment with OVCAR-3 ovarian, 110% [2.5 µM]; in the experiment with NCI/ADR-RES ovarian it was 76.3% [2.5 µM]; in the experiment with T-47D breast, 71.1% [2.5 µM]; with BT-549 breast it was 102% [2.5 µM]; in the experiment on MDA-MB-435 melanoma it was 103% [2.5 µM]. Also, the growth in the experiment on SW-620 colon was 109% [2.5 µM]; with MCF7 breast, 93.4% [2.5 µM]; in the experiment with HCT-116 colon, 98.4% [2.5 µM]; with KM12 colon, 94.3% [2.5 µM].
For the molecule `C=CCN1C(=O)c2cccc3c(-c4ccc5c(c4)ncn5C4CCCCC4)ccc(c23)C1=O`, the growth in the experiment with SR leukemia is 39.8%; in the experiment with RPMI-8226 leukemia, 29.5%; in the experiment on OVCAR-8 ovarian, 49.5%; in the experiment on OVCAR-5 ovarian, 75.3%; in the experiment on OVCAR-4 ovarian it was 32.3%; in the experiment with SK-OV-3 ovarian, 73.4%. Besides, the growth is 67.1% in the experiment on IGROV1 ovarian; 62.4% with OVCAR-3 ovarian; 39.6% in the experiment on NCI/ADR-RES ovarian; 11.2% in the experiment with T-47D breast; 17% in the experiment with BT-549 breast; 39.4% in the experiment with MDA-MB-435 melanoma. The growth in the experiment with SW-620 colon was 86.3%; with MCF7 breast it was 37.6%; in the experiment with HCT-116 colon, 32%; in the experiment with HCC-2998 colon, 75.2%; in the experiment with KM12 colon, 49.4%.
For `CC(C)c1cc(CNc2nc(Nc3cc(C4CC4)[nH]n3)cc(N3CCN(C)CC3)n2)on1`, the growth in the experiment on SR leukemia was -5.3% (active); with RPMI-8226 leukemia it was -13.3% (active); in the experiment with OVCAR-8 ovarian it was 6.51% (active); with OVCAR-5 ovarian it was 18.5%; in the experiment with OVCAR-4 ovarian, -8.07% (active); in the experiment on SK-OV-3 ovarian, 0.435% (active). Moreover, the growth is 8.34% (active) in the experiment with IGROV1 ovarian; 15.5% in the experiment on OVCAR-3 ovarian; 39.2% with NCI/ADR-RES ovarian; 6.24% (active) in the experiment on T-47D breast; -21.9% (active) with BT-549 breast; -10.9% (active) in the experiment on MDA-MB-435 melanoma. Also, the growth with SW-620 colon was 7.6% (active); in the experiment with MCF7 breast, 11.5%; in the experiment on HCT-116 colon, 3.46% (active); in the experiment with KM12 colon, 4.41% (active).
Regarding `CCCS(=O)(=O)Nc1ccc(F)c(C(=O)c2c[nH]c3ncc(-c4ccc(Cl)cc4)cc23)c1F`, the growth was 15.3% in the experiment on SR leukemia; 29.2% in the experiment on RPMI-8226 leukemia; 32.1% with OVCAR-8 ovarian; 49% with OVCAR-5 ovarian; 49.3% with OVCAR-4 ovarian; -0.481% (active) in the experiment with SK-OV-3 ovarian. Further, the growth in the experiment on IGROV1 ovarian is 22.1%; with OVCAR-3 ovarian, 65.4%; with NCI/ADR-RES ovarian, 48.9%; in the experiment on T-47D breast, 8.42% (active); in the experiment with BT-549 breast, 41.1%; in the experiment on MDA-MB-435 melanoma, 13.4%. The growth is 78.5% in the experiment on SW-620 colon, 44.6% in the experiment with MCF7 breast, 27.3% in the experiment on HCT-116 colon and 32% in the experiment on KM12 colon.
As for `c1cc(OCCN2CCCCC2)cc(-c2n[nH]c3ccc(-c4ncn[nH]4)cc23)c1`, the growth is 7.19% (active) in the experiment on SR leukemia; 58.4% in the experiment with RPMI-8226 leukemia; 72.2% with OVCAR-8 ovarian; 56.5% in the experiment on OVCAR-5 ovarian; 62.7% with OVCAR-4 ovarian; 31.8% in the experiment with SK-OV-3 ovarian. The growth is 30.9% in the experiment on IGROV1 ovarian; 69% in the experiment with OVCAR-3 ovarian; 89.7% with NCI/ADR-RES ovarian; 68.3% with T-47D breast; 70.3% with BT-549 breast; 42.1% in the experiment with MDA-MB-435 melanoma. Besides, the growth in the experiment on SW-620 colon was 35.6%; in the experiment with MCF7 breast, 57.9%; with HCC-2998 colon it was 66.7%; with KM12 colon it was 39.6%.
With `Cc1nc2ccc(-n3ncc(C(=O)c4cc5ccccc5[nH]4)c3N)cc2[nH]1`, the growth with SR leukemia was 14.6%; with RPMI-8226 leukemia it was 45.2%; with OVCAR-8 ovarian, 41.9%; in the experiment with OVCAR-5 ovarian, 65.9%; in the experiment on OVCAR-4 ovarian, 71.1%; in the experiment on SK-OV-3 ovarian, 49.6%. Besides, the growth was 37.2% in the experiment with IGROV1 ovarian; 63.2% in the experiment on OVCAR-3 ovarian; 66% in the experiment with NCI/ADR-RES ovarian; 34.9% with T-47D breast; 54% in the experiment with BT-549 breast; 62.8% in the experiment on MDA-MB-435 melanoma. Also, the growth in the experiment with SW-620 colon is 43.7%; in the experiment on MCF7 breast it was 44.2%; in the experiment with HCT-116 colon it was 27.1%; with KM12 colon, 17.3%.
On to `CN(C)C[C@@H]1CCn2cc(c3ccccc32)C2=C(C(=O)NC2=O)c2cn(c3ccccc23)CCO1`, for which the growth with SR leukemia was -11.8% (active); with RPMI-8226 leukemia it was -18.8% (active); with OVCAR-8 ovarian it was -0.0404% (active); in the experiment on OVCAR-5 ovarian, -7.31% (active); in the experiment with OVCAR-4 ovarian, -45.9% (active); in the experiment with SK-OV-3 ovarian it was 6.11% (active). Further, the growth in the experiment on IGROV1 ovarian was -13.1% (active); in the experiment with OVCAR-3 ovarian, 1.36% (active); with NCI/ADR-RES ovarian it was 6.82% (active); in the experiment with T-47D breast it was 21.2%; with BT-549 breast it was -3.62% (active); in the experiment with MDA-MB-435 melanoma, 20.2%. The growth in the experiment with SW-620 colon was -57.6% (active); in the experiment with MCF7 breast, -58.8% (active); in the experiment on HCC-2998 colon it was 22%; in the experiment with KM12 colon, 3.55% (active).
